Assay [1] concerns the target Leukocyte tyrosine kinase receptor (Homo sapiens) (UniProt P29376). The following applies: at 1 µM.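 Further: each value is the mean inhibition of LTK.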
Assay [2] addresses Tyrosine-protein kinase Lyn (Homo sapiens) (UniProt P07948). The note with it: at 0.1 µM.
Assay [3] shares this target. The following applies: at 1 µM.
The target is the same in assay [4]. The note with it: at 0.1 µM. This is another data set of the same source.
The target is the same in assay [5]. The following applies: at 1 µM. This is another data set of the same source.
For assay [6], the target named is T1, Tyrosine-protein kinase Mer (Homo sapiens) (UniProt Q12866).
T1 sequence (whole entry): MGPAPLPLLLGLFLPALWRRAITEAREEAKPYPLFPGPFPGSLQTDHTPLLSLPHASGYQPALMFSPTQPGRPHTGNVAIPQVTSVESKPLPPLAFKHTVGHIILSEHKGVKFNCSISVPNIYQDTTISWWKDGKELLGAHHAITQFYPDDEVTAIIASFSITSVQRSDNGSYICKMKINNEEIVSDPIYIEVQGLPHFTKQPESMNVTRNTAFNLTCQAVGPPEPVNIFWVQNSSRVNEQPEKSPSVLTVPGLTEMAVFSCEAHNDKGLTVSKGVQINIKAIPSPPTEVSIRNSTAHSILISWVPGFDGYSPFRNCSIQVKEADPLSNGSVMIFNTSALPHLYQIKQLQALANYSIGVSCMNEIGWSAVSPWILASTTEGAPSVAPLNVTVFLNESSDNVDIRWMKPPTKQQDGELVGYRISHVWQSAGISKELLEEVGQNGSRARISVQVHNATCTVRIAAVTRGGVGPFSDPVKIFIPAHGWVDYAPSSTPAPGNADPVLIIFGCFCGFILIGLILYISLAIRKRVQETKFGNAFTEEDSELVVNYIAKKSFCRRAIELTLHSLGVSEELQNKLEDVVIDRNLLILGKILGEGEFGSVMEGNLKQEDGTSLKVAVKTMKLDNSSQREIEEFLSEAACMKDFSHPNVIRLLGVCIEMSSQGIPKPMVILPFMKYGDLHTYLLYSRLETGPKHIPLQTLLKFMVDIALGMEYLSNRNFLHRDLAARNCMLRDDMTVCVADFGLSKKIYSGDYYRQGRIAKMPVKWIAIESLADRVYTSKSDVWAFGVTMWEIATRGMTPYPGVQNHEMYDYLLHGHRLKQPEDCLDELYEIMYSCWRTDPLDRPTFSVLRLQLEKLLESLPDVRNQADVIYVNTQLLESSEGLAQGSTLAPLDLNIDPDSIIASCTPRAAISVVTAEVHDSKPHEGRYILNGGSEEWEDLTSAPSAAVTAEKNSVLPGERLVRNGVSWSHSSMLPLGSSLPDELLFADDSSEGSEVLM
The note with it: at 0.1 µM.

Assay [7] addresses T1, Tyrosine-protein kinase Mer (Homo sapiens). The note with it: at 1 µM.
Assay [8] addresses Hepatocyte growth factor receptor (Homo sapiens) (UniProt P08581). The following applies: at 0.1 µM.
Assay [9] has the same target. The following applies: at 1 µM.
Assay [10] deals with T2, Muscle, skeletal receptor tyrosine-protein kinase (Homo sapiens) (UniProt O15146).
T2 sequence (whole entry): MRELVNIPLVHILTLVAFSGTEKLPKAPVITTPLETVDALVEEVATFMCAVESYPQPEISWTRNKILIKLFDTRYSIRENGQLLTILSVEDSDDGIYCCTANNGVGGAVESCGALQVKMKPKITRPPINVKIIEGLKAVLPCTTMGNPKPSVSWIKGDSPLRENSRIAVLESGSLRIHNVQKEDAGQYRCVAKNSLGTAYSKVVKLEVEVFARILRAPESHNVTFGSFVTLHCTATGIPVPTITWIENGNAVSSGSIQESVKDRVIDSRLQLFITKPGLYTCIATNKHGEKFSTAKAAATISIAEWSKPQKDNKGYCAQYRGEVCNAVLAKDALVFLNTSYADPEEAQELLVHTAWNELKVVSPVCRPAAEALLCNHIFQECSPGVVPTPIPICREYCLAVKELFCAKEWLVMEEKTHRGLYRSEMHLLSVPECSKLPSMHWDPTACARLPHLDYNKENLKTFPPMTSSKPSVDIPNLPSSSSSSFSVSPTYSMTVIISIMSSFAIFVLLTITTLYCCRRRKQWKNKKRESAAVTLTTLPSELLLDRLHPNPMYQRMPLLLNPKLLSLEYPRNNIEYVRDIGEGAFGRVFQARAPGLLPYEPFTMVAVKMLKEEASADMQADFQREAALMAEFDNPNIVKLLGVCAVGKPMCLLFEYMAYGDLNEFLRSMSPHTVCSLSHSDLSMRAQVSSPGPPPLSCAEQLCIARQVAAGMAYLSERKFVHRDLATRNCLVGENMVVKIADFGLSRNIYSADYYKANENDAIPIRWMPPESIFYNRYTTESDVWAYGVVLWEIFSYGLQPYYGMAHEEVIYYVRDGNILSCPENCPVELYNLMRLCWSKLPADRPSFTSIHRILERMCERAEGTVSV
The following applies: at 0.1 µM.

Assay [11] deals with T2, Muscle, skeletal receptor tyrosine-protein kinase (Homo sapiens). The note with it: at 1 µM.
Assay [12] deals with Platelet-derived growth factor receptor alpha (Homo sapiens) (UniProt P16234). The note with it: at 0.1 µM.
For assay [13] the target is unchanged. The note with it: at 1 µM.
The test system of assay [14] is Platelet-derived growth factor receptor alpha (Homo sapiens), P16234 [D842V]. The following applies: at 0.1 µM.
Assay [15] has the same test system. The following applies: at 1 µM.
Assay [16] concerns Platelet-derived growth factor receptor alpha (Homo sapiens), P16234 [T674I]. The following applies: at 0.1 µM.
Assay [17] shares this test system. The following applies: at 1 µM.
Assay [18] relates to Platelet-derived growth factor receptor alpha (Homo sapiens), P16234 [V561D]. The following applies: at 0.1 µM.
Assay [19] has the same test system. The note with it: at 1 µM.
The target in assay [20] is Platelet-derived growth factor receptor beta (Homo sapiens) (UniProt P09619). The following applies: at 0.1 µM.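 Further: reported value is the mean percent inhibition of the kinase.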

Broadly, the inhibition is the change of the read-out against control, counted positive when it falls.

Chain of Platelet-derived growth factor receptor alpha (Homo sapiens), P16234 [T674I] (P16234 whole entry T674I): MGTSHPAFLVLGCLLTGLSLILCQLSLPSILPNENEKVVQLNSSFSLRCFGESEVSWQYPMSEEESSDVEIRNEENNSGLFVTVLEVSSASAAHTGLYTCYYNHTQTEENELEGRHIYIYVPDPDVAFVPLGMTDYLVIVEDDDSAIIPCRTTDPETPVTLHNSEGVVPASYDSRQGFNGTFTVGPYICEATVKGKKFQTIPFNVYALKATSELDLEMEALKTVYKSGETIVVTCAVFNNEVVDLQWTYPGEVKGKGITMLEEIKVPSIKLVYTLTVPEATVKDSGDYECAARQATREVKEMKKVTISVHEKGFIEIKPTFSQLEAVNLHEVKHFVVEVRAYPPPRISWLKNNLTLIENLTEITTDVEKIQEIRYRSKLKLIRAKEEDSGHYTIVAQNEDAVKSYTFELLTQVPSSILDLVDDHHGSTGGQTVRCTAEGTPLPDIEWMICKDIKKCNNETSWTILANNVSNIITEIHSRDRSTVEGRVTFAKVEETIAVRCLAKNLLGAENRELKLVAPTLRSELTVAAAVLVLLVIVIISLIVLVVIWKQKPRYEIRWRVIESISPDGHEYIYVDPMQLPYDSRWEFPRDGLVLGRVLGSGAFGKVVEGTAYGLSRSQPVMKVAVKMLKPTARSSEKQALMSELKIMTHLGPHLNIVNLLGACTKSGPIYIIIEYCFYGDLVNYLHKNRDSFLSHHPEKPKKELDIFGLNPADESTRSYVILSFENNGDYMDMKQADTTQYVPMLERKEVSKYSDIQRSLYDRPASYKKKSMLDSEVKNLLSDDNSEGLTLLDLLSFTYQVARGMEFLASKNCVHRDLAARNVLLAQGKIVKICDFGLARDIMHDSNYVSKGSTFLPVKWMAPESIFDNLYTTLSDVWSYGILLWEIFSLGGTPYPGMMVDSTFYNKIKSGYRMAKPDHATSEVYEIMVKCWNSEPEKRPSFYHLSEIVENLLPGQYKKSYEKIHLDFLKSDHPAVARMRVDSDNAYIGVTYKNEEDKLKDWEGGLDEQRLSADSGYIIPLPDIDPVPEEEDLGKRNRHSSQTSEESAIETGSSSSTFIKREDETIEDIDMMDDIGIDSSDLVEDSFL
Chain of Platelet-derived growth factor receptor alpha (Homo sapiens), P16234 [V561D] (P16234 whole entry V561D): as the sequence (P16234 whole entry T674I) above, with V561D, I674T counted along it
Chain of Platelet-derived growth factor receptor alpha (Homo sapiens), P16234 [D842V] (P16234 whole entry D842V): as the sequence (P16234 whole entry T674I) above, with I674T, D842V counted along it
Chain of Platelet-derived growth factor receptor beta (Homo sapiens) (P09619 whole entry): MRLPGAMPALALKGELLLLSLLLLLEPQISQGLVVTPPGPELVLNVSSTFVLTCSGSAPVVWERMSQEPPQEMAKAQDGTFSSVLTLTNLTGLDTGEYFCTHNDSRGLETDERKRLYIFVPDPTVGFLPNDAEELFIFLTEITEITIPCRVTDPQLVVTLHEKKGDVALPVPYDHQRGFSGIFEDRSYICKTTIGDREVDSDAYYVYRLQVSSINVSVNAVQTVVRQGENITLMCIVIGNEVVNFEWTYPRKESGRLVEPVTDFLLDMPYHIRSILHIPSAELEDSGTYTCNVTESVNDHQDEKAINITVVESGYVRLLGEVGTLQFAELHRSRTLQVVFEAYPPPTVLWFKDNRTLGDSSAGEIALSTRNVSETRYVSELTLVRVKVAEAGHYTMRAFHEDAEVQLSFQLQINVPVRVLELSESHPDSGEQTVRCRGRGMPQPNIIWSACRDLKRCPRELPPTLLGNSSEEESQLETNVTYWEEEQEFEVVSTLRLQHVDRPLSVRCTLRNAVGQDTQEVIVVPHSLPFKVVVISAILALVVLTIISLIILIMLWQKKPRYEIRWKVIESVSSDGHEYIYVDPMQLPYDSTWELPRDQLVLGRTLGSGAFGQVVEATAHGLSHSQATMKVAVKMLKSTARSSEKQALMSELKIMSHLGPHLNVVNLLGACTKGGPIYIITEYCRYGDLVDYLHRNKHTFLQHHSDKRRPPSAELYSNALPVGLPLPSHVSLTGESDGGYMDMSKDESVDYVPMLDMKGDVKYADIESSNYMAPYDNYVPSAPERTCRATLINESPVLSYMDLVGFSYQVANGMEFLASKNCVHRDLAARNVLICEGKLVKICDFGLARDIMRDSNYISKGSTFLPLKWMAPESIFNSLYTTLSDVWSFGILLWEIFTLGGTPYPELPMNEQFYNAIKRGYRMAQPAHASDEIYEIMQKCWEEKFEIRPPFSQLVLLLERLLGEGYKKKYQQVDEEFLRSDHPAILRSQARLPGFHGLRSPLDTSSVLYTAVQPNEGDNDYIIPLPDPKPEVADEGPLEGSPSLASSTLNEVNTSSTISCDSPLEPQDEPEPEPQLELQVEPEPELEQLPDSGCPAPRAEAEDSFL
Chain of Tyrosine-protein kinase Lyn (Homo sapiens) (P07948 2-512 limits assumed): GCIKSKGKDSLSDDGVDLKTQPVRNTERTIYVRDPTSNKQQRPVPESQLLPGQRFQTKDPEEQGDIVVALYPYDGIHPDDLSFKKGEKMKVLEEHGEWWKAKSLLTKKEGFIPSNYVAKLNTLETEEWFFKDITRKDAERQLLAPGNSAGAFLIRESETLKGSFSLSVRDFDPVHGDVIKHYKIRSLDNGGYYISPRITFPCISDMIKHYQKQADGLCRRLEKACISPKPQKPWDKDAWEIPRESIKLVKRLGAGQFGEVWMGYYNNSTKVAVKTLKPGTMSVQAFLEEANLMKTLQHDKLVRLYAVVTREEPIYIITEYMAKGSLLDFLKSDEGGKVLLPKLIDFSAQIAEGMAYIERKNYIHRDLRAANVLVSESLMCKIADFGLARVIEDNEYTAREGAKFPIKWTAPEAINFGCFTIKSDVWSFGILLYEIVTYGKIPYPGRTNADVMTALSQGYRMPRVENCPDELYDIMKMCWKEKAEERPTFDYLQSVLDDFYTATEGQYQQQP

As for `CS(=O)(=O)CCNCc1ccc(-c2ccc3ncnc(Nc4ccc(OCc5ccccc5)cc4)c3c2)o1`, the inhibition in assay [1] turned out to be 4.57%; in assay [2], 4.79%; in [3], 9.83%; in [4] it was 4.55%; in assay [5], 8.36%; in assay [6], 7.16%. Moreover, the inhibition in assay [7] is 43.7%; in [8], -0.6%; in assay [9], 4.43%; in assay [10], 2.69%; in assay [11], 1.04%; in assay [12] it was 4.6%. For the same compound, the inhibition in [13] was 10.4%; in assay [14], 3.6%; in [15] it was 3.61%; in assay [16] it was 3.14%; in [17] it was 4.61%; in assay [18], 5.39%. Moreover, the inhibition in [19] was determined as 7.8%; in [20], 3%.

Take `COC(=O)Nc1nc2ccc(Oc3ccc(NC(=O)Nc4cc(C(F)(F)F)ccc4F)cc3)cc2s1`: the inhibition in assay [1] was 2.2%; in assay [2], 28.7%; in assay [3], 70.5%; in [4], 22.6%; in assay [5] it was 66.5%; in assay [6], 0.03%. Further, the inhibition in [7] is 4.8%; in assay [8], 9.69%; in assay [9], 34.6%; in [10] it was 76.3%; in [11], 85.6%; in [12], 70.3%. The inhibition came to 83.5% in assay [13]; 5.8% in [14]; 22.8% in [15]; 41.6% in assay [16]; 92% in [17]; 74.8% in assay [18]. Moreover, the results for the inhibition in assay [19] and in assay [20] were 93.7% and 20.2%, respectively.

As to `NS(=O)(=O)c1cccc(N/C=C2\C(=O)Nc3ccccc32)c1`, the inhibition in assay [1] was found to be 10.6%; in assay [2], 5.77%; in [3], 11.6%; in assay [4], 3.69%; in [5], 8.12%; in assay [6] it was 3.46%. For the same compound, the inhibition in [7] was 8.24%; in assay [8] it was 4.45%; in assay [9], 6.92%; in assay [10], 4.44%; in [11] it was 12.1%; in assay [12], 7.39%. Also, the inhibition in assay [13] is 26.2%; in [14], 4.57%; in assay [15], 15.1%; in assay [16], 9.22%; in assay [17], 46.1%; in assay [18], 5.48%. Also, the inhibition is 31.2% in assay [19] and 4.88% in assay [20].

For `CCN1CCC(C(=O)Nc2n[nH]c3nnc(-c4cccc(F)c4F)cc23)CC1`, the inhibition was -0.29% in assay [1]; 0.08% in [2]; -1.05% in assay [3]; 1.1% in [4]; 0.66% in [5]; 0.64% in [6]. In addition, the inhibition in [7] amounted to 2.84%; in [8] it was 4.13%; in assay [9] it was 2.58%; in [10] it was 1.86%; in assay [11], 4.59%; in assay [12], 0.87%. For the same compound, the inhibition in [13] was 3.69%; in assay [14], 1.64%; in [15] it was 2.59%; in assay [16] it was 2.94%; in [17] it was 7.18%; in assay [18] it was -0.48%. For the same compound, the inhibition in [19] came to 0.89%; in [20], 3.08%.

As to `O=C(O[C@H]1CN[C@H](C#Cc2cc3ncnc(Nc4ccc5c(cnn5Cc5ccccc5)c4)c3s2)C1)N1CCOCC1`, the inhibition in assay [1] is -0.87%; in assay [2], 1.1%; in [3] it was 1.11%; in assay [4], 1.54%; in assay [5] it was 0.75%; in assay [6] it was 1.33%. The inhibition in assay [7] is 9.62%; in assay [8], 5.14%; in assay [9] it was 1.77%; in assay [10], 0.92%; in assay [11] it was -0.19%; in [12] it was 2.17%. The inhibition is 8.81% in assay [13]; 2.71% in [14]; 3.09% in assay [15]; -0.12% in [16]; 2.78% in assay [17]; 2.22% in assay [18]. The inhibition in assay [19] came to 2.22%; in assay [20], 2.18%.

For the compound `Cc1nnc(-c2cccc(-c3ccc(C(=O)NCC4CC4)cc3)c2)o1`, the inhibition turned out to be 4.76% in assay [1]; 7.2% in assay [2]; 5.98% in assay [3]; 3.09% in assay [4]; 5.48% in assay [5]; 0.22% in assay [6]. The inhibition in assay [7] worked out at 0.56%; in [8], 3.78%; in [9], 7.87%; in assay [10] it was 2.8%; in assay [11] it was 6.37%; in [12] it was 13.9%. Moreover, the inhibition in assay [13] is 15.2%; in assay [14] it was 2.78%; in assay [15], 5.47%; in [16], 6.98%; in assay [17], 11.6%; in [18], 4.66%. In addition, the results for the inhibition in [19] and in assay [20] were 3.3% and 5.4%, respectively.

Source of the values: ChEMBL document CHEMBL1961873, “Compounds: GSK PKIS; Assays: Nanosyn kinase panel” (2012).
